This is a sample that favours compounds with a hit; in the whole collection about 6.8% have one here.
Tcruzi prolif = inhibitors of T. cruzi proliferation | T. cruzi beta-gal in NIH3T3, GalScreen luminescence, 90 h | inhibition, % at 8.34 µM | 77,000 tested, 5.9% active | AID 624255;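 active = mean inhibition above about 93%, with at least 55% of replicates each passing it, limit read from the data, passing the limit was not always enough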
Pf Dd2 inh = blocks growth of Plasmodium falciparum Dd2 parasites; AID 1159554; 94,000 tested, 2.3% active; P. falciparum Dd2 growth, SYBR Green, 72 h; hits give low values; activity change, % at 10 µM; in the data active = activity change below about -80%
C diff growth = blocks growth of Clostridium difficile. Clostridium difficile clinical isolate growth, OD600, 24 h; hits give low values. growth activity, negative = inhibition, % at 16 µg/mL (by protocol). 86,000 tested, 0.25% active. AID 1259249;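 active = mean growth activity at or below -80% and every replicate also at or below -80%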;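 note: 0% = DMSO wells and -100% = levofloxacin 16 µg/mL wells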
The depositor's hits bear a star.

For Cc1ccc(S(=O)(=O)N(C)C[C@@H]2Oc3ccc(NC(=O)CCCCCC(=O)Nc4ccccc4N)cc3C(=O)N([C@@H](C)CO)C[C@@H]2C)cc1 the results were Pf Dd2 inh -89.1* and C diff growth -0.9.
Screening O=C(O)C[C@@H]1CC[C@@H]2[C@H](COC[C@@H](O)CN2S(=O)(=O)c2ccc(F)cc2)O1 returned Pf Dd2 inh 28.4 and C diff growth 7.2.
Screening C[C@@H]1CN([C@@H](C)CO)C(=O)c2cccc(NC(=O)Nc3ccccc3)c2O[C@@H]1CN(C)Cc1ccc(C(F)(F)F)cc1 returned Tcruzi prolif -28.2, Pf Dd2 inh -62.1 and C diff growth -96.7*.
`C[C@@H]1CCCCO[C@@H](CN(C)CC2CCCCC2)[C@H](C)CN([C@H](C)CO)C(=O)c2cc(NC(=O)Nc3ccccc3)ccc2O1` gave Tcruzi prolif 94.4, Pf Dd2 inh -83.9* and C diff growth 15.9.
For CC(C)NC(=O)Nc1cccc2c1O[C@H](CN(C)C(=O)Nc1ccc3c(c1)OCO3)[C@H](C)CN([C@@H](C)CO)C2=O the results were Tcruzi prolif 39.3 and Pf Dd2 inh -82.8*.
C[C@@H]1CN([C@@H](C)CO)C(=O)c2cc(NC(=O)Nc3ccc(F)cc3)ccc2O[C@H]1CN(C)Cc1ccc2c(c1)OCO2 was read as Pf Dd2 inh -8.8 and C diff growth -1.5.
Screening C[C@@H]1CN([C@H](C)CO)S(=O)(=O)c2ccc(-c3ccncc3)cc2O[C@H]1CN(C)C returned Tcruzi prolif 23.6, Pf Dd2 inh 24.8 and C diff growth -2.9.
O=C(NC[C@@H]1[C@@H](c2ccccc2)[C@H](CO)N1C(=O)Cc1cccnc1)C1CCC1 was read as Tcruzi prolif 0.1, Pf Dd2 inh -0.3 and C diff growth 0.2.
For COc1ccc(CN(C)C[C@H]2Oc3ccc(NC(=O)Nc4c(C)noc4C)cc3CC(=O)N([C@@H](C)CO)C[C@@H]2C)cc1 the results were Tcruzi prolif -15.3, Pf Dd2 inh 10.6 and C diff growth 1.0.
Screening C[C@H](CO)N1C[C@H](C)[C@@H](CN(C)Cc2ccncc2)Oc2ccc(NS(=O)(=O)c3cn(C)cn3)cc2CC1=O returned Pf Dd2 inh 22.2 and C diff growth 7.6.
Screening COc1ccc(S(=O)(=O)Nc2ccc3c(c2)C(=O)N([C@@H](C)CO)C[C@@H](C)[C@H](CN(C)S(=O)(=O)c2ccc(OC)cc2)OCCCC[C@H](C)O3)cc1 returned Tcruzi prolif 78.2, Pf Dd2 inh -42.7 and C diff growth -5.3.
`C[C@@H]1CN([C@H](C)CO)C(=O)c2cccc(NC(=O)CCCCCC(=O)Nc3ccccc3N)c2O[C@@H]1CN(C)Cc1ccc(C(F)(F)F)cc1` gave Pf Dd2 inh -92.1* and C diff growth -2.3.
`Cc1cccc(CN(C)C[C@@H]2Oc3ncc(/C=C/c4ccccc4)cc3C(=O)N([C@H](C)CO)C[C@@H]2C)c1` gave Tcruzi prolif 86.4 and Pf Dd2 inh -60.4.
Screening CCC(=O)N[C@H]1CC[C@@H](CCNC(=O)Nc2ccc(C(F)(F)F)cc2)O[C@H]1CO returned Tcruzi prolif 54.5 and Pf Dd2 inh -28.3.
For COc1cccc(C#Cc2ccc3c(c2)O[C@H](CN(C)C(C)=O)[C@H](C)CN([C@H](C)CO)S3(=O)=O)c1 the results were Tcruzi prolif 63.2, Pf Dd2 inh -54.6 and C diff growth -14.6.
`CC(C)NC(=O)Nc1cccc2c1O[C@H](CN(C)S(=O)(=O)c1cn(C)cn1)[C@H](C)CN([C@@H](C)CO)C2=O` gave Tcruzi prolif -55.1, Pf Dd2 inh 13.4 and C diff growth -2.1.
Cc1noc(C)c1NC(=O)Nc1ccc2c(c1)C(=O)N([C@H](C)CO)C[C@@H](C)[C@H](CN(C)Cc1ccc(Cl)c(Cl)c1)OCCCC[C@H](C)O2 was read as Tcruzi prolif 75.9, Pf Dd2 inh -85.6* and C diff growth 10.3.
O=C(C[C@@H]1CC[C@@H](NS(=O)(=O)c2ccccc2)[C@H](CO)O1)N1CCC(Cc2ccccc2)CC1 was read as Pf Dd2 inh -13.9 and C diff growth -8.4.
Cc1ccc(S(=O)(=O)N(C)C[C@H]2OCCCC[C@H](C)Oc3ccc(NC(=O)Nc4cccc5ccccc45)cc3C(=O)N([C@@H](C)CO)C[C@H]2C)cc1 was read as Pf Dd2 inh -82.0* and C diff growth 2.9.
C[C@H]1CN([C@@H](C)CO)C(=O)c2cc(NC(=O)Nc3ccc(C(F)(F)F)cc3)ccc2O[C@H]1CN(C)C(=O)Nc1cccc2ccccc12 was read as Tcruzi prolif 50.6, Pf Dd2 inh -31.3 and C diff growth -1.2.
Screening COc1ccc(NC(=O)Nc2cccc3c2O[C@H](CN(C)Cc2ccc(C(=O)Nc4ccccc4N)cc2)[C@@H](C)CN([C@@H](C)CO)C3=O)cc1 returned Tcruzi prolif 105.1, Pf Dd2 inh -88.2* and C diff growth -1.1.
Screening COc1cccc(-c2ccc([C@@H]3[C@H]4CN(C(=O)NC(C)C)CC(=O)N4[C@H]3CO)cc2)c1 returned Pf Dd2 inh 1.1 and C diff growth -1.7.
`C[C@@H]1CN([C@H](C)CO)S(=O)(=O)c2ccc(-c3cccc(F)c3)cc2O[C@H]1CN(C)CC1CC1` gave Tcruzi prolif 21.9, Pf Dd2 inh -33.4 and C diff growth 5.0.
C[C@H]1CN([C@@H](C)CO)C(=O)c2cccc(NS(=O)(=O)c3ccc(F)cc3)c2O[C@@H]1CN(C)Cc1ccc(C(=O)Nc2ccccc2N)cc1 was read as Pf Dd2 inh -59.2 and C diff growth -2.4.
For COc1cccc(-c2cccc(-c3nc(C(=O)NCc4ccc(Oc5ccccc5)cc4)cc4c3[C@@H](CCO)N(S(=O)C(C)(C)C)C4)c2)c1 (stereo partly specified) the results were Pf Dd2 inh -83.9* and C diff growth -4.5.
`Cc1ccc(S(=O)(=O)Nc2ccc3c(c2)C(=O)N([C@H](C)CO)C[C@H](C)[C@@H](CN(C)CC2CC2)OCCCC[C@H](C)O3)cc1` gave Tcruzi prolif 56.5, Pf Dd2 inh -6.4 and C diff growth -3.5.
Screening CN1c2ccc(-c3cccc(F)c3)cc2[C@@H]2[C@@H](CCN2C(=O)Cc2cccnc2)[C@H]1CO returned Tcruzi prolif 77.4, Pf Dd2 inh -8.4 and C diff growth -5.6.
`C[C@@H]1CCCCO[C@H](CN(C)CC2CCCCC2)[C@H](C)CN([C@H](C)CO)C(=O)c2cc(NC(=O)NC3CCCCC3)ccc2O1` gave Tcruzi prolif 37.8 and Pf Dd2 inh -69.7.
`C[C@@H]1CN([C@H](C)CO)C(=O)c2cc(-c3ccc(C#N)cc3)cnc2O[C@H]1CN(C)C(=O)Nc1ccc(C(F)(F)F)cc1` gave Pf Dd2 inh -94.3*.
`CC(C)CC#Cc1ccc2c(c1)O[C@@H](CN(C)Cc1ccc(F)cc1)[C@@H](C)CN([C@H](C)CO)S2(=O)=O` gave Tcruzi prolif 101.8, Pf Dd2 inh -7.1 and C diff growth 15.9.
Screening C[C@H](CO)N1C[C@H](C)[C@H](CN(C)C(=O)Nc2ccc(F)cc2)Oc2ncc(-c3cccc(C(F)(F)F)c3)cc2C1=O returned Tcruzi prolif 109.2*, Pf Dd2 inh -38.5 and C diff growth 65.0.

Assay outcomes: PubChem, Broad Institute
